# Assay results: PubChem BioAssay (NCI)
# This is part of a sample that, as a whole, favours compounds with a hit. Of some 83,000 tested, about 20% had one in any assay.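 Testing used 96-well plates and a 48-hour single-concentration exposure. Example: -40 means 40% of the starting cells died.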 Unmarked numbers belong to inactive results. The source made the active and inactive calls. The calls were made as follows: active = growth percent below 10; inactive = the rest.
# What was measured:
# Test in all cases: NCI-60 one-dose screen, 48 h (100 = growth as untreated, 0 = no growth, -100 = all killed)
# Conditions in all cases: 10 µM
# NCI-H23 lung = system: NCI-H23 lung
# NCI-H226 lung = system: NCI-H226 lung
# NCI-H322M lung = system: NCI-H322M lung
# HOP-62 NSCLC = system: HOP-62 NSCLC
# NCI-H460 lung = system: NCI-H460 lung
# NCI-H522 lung = system: NCI-H522 lung
# A549/ATCC NSCLC = system: A549/ATCC NSCLC
# 786-0 renal = system: 786-0 renal
# COLO 205 colon = system: COLO 205 colon
Structure (SMILES),growth (NCI-H23 lung),growth (NCI-H226 lung),growth (NCI-H322M lung),growth (HOP-62 NSCLC),growth (NCI-H460 lung),growth (NCI-H522 lung),growth (A549/ATCC NSCLC),growth (786-0 renal),growth (COLO 205 colon)
Cc1ccncc1C(N)=O,119%,95.4%,104%,98.6%,101%,101%,108%,106%,124%
CC1CCCC(CC(N)=O)CC1 (centres undefined),102%,98.7%,112%,94.9%,98.8%,88.1%,92.8%,110%,107%
N#CC1(Nc2ccc3c4c(cccc24)CC3)CCCCC1,93.5%,81.8%,85.1%,92.9%,105%,63.3%,95%,106%,94.7%
CCCCC(=O)c1ccc(OC)cc1,99.7%,99.7%,111%,112%,104%,91.2%,97.4%,96.2%,118%
Clc1ccc(-c2n[nH]c3c2Cc2ccccc2-3)cc1Cl,84.6%,94.4%,91.6%,95.1%,105%,-7.44% (active),37.5%,104%,115%
N#C/C(=C\c1cc(O)c(O)c(O)c1)C(N)=O,102%,108%,110%,97.2%,110%,76.5%,105%,94.6%,104%
c1ccc2c(N3CCCCC3)ncnc2c1,86.4%,87.2%,117%,100%,97.8%,47.6%,86.9%,98.7%,88.5%
CN(C)C(=O)Oc1cccc([N+](C)(C)C)c1,109%,92.8%,129%,100%,113%,109%,102%,116%,109%
Cc1cc(=O)[nH]c(NN=C2CCCC2)n1,122%,101%,108%,105%,116%,103%,123%,102%,118%
Cc1cc(C)cc(NCCC#N)c1,108%,112%,118%,115%,107%,106%,151%,111%,131%
COc1cc(C(=O)NC(=S)Nc2ccc3ccccc3c2)cc(OC)c1OC,82.5%,88.9%,101%,95.8%,107%,-23.4% (active),89.7%,116%,84.2%
NC(N)=Nc1cc2ccccc2c2ccccc12,86.7%,89.5%,98.7%,101%,86.8%,-49.2% (active),27.8%,90.6%,44.9%
CCCNc1ccc(C2=NCCCN2)cc1,95.6%,104%,88.7%,94.9%,103%,94.2%,79.2%,88.9%,99.5%
Oc1ccc(O)cc1,96.3%,110%,106%,106%,113%,-40.8% (active),102%,114%,112%
O=C1C=CC2=C3c4cc(O)c(O)cc4CC3(O)COC2=C1O (centres undefined),117%,95.1%,107%,100%,89.8%,84.5%,,92.1%,98.6%
NC(C(=O)O)c1ccc([N+](=O)[O-])cc1 (centres undefined),105%,103%,111%,96.5%,108%,,109%,109%,104%
O=c1cc(-c2ccccc2)[nH]c(=S)[nH]1,101%,103%,97.6%,108%,108%,89.3%,104%,97.5%,119%
CCC(C#N)(CC)c1ccccc1,99.5%,99.3%,99.4%,92.9%,104%,,111%,,
CC(C)(C)n1nc(C2CC2)c(Br)c1NC(=O)c1ccccc1F,117%,102%,98.3%,92.5%,102%,,93%,99.6%,
O=S(=O)(O)C(Nc1ccccc1)c1ccccc1 (centres undefined),103%,91.5%,97.6%,100%,102%,102%,103%,100%,103%
COc1ccc(C(C)C=O)cc1 (centres undefined),106%,111%,122%,107%,108%,,105%,107%,115%
O=C(N/N=C\c1cc(Br)cc(Br)c1O)N/N=C/c1cc(Br)cc(Br)c1O,67.1%,50.6%,42.2%,52.8%,69.8%,22.3%,,46.5%,62.1%
